Among the data in PubChem BioAssay (EPA / NIEHS) are outcome and AC50 values, retold here.

Activity calls are given as the source filed them. The calls were made as follows: active = hit-call score of the fitted dose curve at least 0.9, where 1 is the maximum; inactive = score below 0.9.

Usually AC50 stands for the concentration at which the activity in the assay is half-maximal.

The target of one test is Signal transducer and activator of transcription 3 (Homo sapiens) (UniProt P40763). The experiment in a line: ATG_STAT3_CIS: Attagene CIS-FACTORIAL HepG2 Assay for human Signal Transducer and Activator of Transcription 3 (STAT3) (AID 2282963). As to conditions: HepG2, Attagene cis-factorial STAT3 reporter transcription; actives raise or lower the signal. An outline of the steps: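 Fluorescence intensity of 6-FAM-labelled reporter fragments, separated by capillary electrophoresis after RT-PCR, gave the signal. Cells were HepG2 transfected with cis-element reporter units and treated 24 h; fitting was bidirectional relative to DMSO.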
Chain of Signal transducer and activator of transcription 3 (Homo sapiens) (P40763 whole entry, looked up, the tested form may be a part): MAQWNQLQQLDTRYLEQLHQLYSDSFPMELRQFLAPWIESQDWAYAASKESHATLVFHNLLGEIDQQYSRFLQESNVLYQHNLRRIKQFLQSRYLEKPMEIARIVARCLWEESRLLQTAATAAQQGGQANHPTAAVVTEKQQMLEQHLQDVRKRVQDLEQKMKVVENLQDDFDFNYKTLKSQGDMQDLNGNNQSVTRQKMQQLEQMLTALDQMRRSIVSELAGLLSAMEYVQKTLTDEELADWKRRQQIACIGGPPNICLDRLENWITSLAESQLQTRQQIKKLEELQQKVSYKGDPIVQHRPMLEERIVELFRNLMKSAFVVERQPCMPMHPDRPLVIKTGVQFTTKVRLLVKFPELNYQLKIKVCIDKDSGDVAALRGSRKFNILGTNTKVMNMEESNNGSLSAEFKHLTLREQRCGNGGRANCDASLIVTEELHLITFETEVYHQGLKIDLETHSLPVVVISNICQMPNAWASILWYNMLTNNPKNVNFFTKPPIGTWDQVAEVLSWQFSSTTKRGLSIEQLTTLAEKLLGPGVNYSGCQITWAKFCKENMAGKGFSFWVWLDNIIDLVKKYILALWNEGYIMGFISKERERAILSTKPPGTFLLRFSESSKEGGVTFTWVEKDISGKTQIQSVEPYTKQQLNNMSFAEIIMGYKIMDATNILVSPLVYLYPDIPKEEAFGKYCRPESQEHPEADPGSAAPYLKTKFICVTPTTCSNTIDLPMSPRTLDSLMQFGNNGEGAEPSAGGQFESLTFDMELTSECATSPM
Regarding `CC1=C(C(=O)Nc2ccccc2)SCCO1`, the result was inactive.
On the same count and under the same terms, then `COP(N)(=O)SC` (configuration not stated), with “inactive”; and `O=C(Nc1ccccc1)Nc1ccnc(Cl)c1`, with “inactive”; and `CC1COC(Cn2cncn2)(c2ccc(Oc3ccc(Cl)cc3)cc2Cl)O1` (configuration not stated), with “inactive”.
Still for that read-out and setting: the same measure for `C=CC1(C)OC(=O)N(c2cc(Cl)cc(Cl)c2)C1=O` (configuration not stated): “inactive”.

Test system in a further test: not listed separately
In words: ATG_TA_CIS: Attagene CIS-FACTORIAL HepG2 Assay for human TA Basal Promoter (AID 2282964). As to conditions: HepG2 Attagene CIS-factorial TA basal promoter reporter; actives raise or lower the signal. The method, boiled down: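 Multiplexed mRNA reporter assay, HepG2, 24 h. Reporter cDNA amplified, 6-FAM primer-extended, HpaI-cut, CE-sized; DMSO = negative control and baseline.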
With `N#Cc1cc(Br)c(O)c(Br)c1`, the call was inactive.
On the same count and under the same terms, then `Cc1c(F)c(F)c(COC(=O)C2C(/C=C(\Cl)C(F)(F)F)C2(C)C)c(F)c1F` (configuration not stated), with “inactive”; and `O=C(O)COc1nc(Cl)c(Cl)cc1Cl`, with “inactive”; and `COc1cnc(OC)n2nc(NS(=O)(=O)c3c(OCC(F)F)cccc3C(F)(F)F)nc12`, with “inactive”.
With `O=C(O)c1nc(Cl)ccc1Cl`, the compound was called inactive.
On the same count and under the same terms, the same measure for `CCOC(=O)C(Cl)Cc1cc(-n2nc(C)n(C(F)F)c2=O)c(F)cc1Cl` (configuration not stated): “inactive”; for `CNC(=O)ON=CC(C)(C)SC`: “inactive”; for `CCNc1nc(Cl)nc(NCC)n1`: “inactive”.
In the case of `N#CC(CCc1ccc(Cl)cc1)(Cn1cncn1)c1ccccc1` (configuration not stated), the AC50 is 16.9 µM (active).
As to `CCOP(=S)(OCC)SCn1c(=O)oc2cc(Cl)ccc21`, the compound was classed as inactive.
As for `CS/C(C)=N/OC(=O)N(C)SN(C)C(=O)O/N=C(\C)SC`, the result was inactive.
The same measure, in the same setting: the same measure for `Fc1ccc(Oc2ccnc3cc(Cl)cc(Cl)c23)cc1`: “inactive”; for `CCON=C(CC)C1=C(O)CC(c2c(C)cc(C)cc2C)CC1=O` (configuration not stated): “inactive”.
The same measure, in the same setting: then `Cc1ccc(-c2c(Cl)nc(C#N)n2S(=O)(=O)N(C)C)cc1`, with “inactive”; and `CC(Oc1ccc(Cl)cc1Cl)C(=O)O` (configuration not stated), with “inactive”.
On to `CCOc1cc(Oc2ccc(C(F)(F)F)cc2Cl)ccc1[N+](=O)[O-]`, for which the call was inactive.
As for `CCNc1nc(Cl)nc(NC(C)C)n1`, the compound was called inactive.
For `COC(=O)C(C)Oc1ccc(Oc2ccc(Cl)cc2Cl)cc1` (configuration not stated), the call was inactive.
`Cc1cc(Cl)ccc1OCC(=O)O`: the compound was classed as inactive.
`CN(C)C(=S)SSC(=S)N(C)C`: the compound was classed as inactive.
On the same count and under the same terms, the same measure for `C#CCOS(=O)OC1CCCCC1Oc1ccc(C(C)(C)C)cc1` (configuration not stated): “inactive”; for `CC(C)Oc1cc(-n2nc(C(C)(C)C)oc2=O)c(Cl)cc1Cl`: “inactive”; for `CC1=C(C(=O)Nc2ccccc2)SCCO1`: “inactive”.
Same read-out and setting: the same measure for `COP(N)(=O)SC` (configuration not stated): “inactive”.
The same measure, in the same setting: the same measure for `O=C(Nc1ccccc1)Nc1ccnc(Cl)c1`: “inactive”; for `CC1COC(Cn2cncn2)(c2ccc(Oc3ccc(Cl)cc3)cc2Cl)O1` (configuration not stated): “inactive”; for `C=CC1(C)OC(=O)N(c2cc(Cl)cc(Cl)c2)C1=O` (configuration not stated): “inactive”.
